{"source": "PubChem BioAssay", "note": "Where “and” joins values, the source holds several entries; their conditions need not be identical. Equal entries are not always repeated. Values without a mark were called inactive. The rule behind the calls is not given here."}
{"system": "Botulinum neurotoxin type F light chain protease (Clostridium botulinum)", "experiment": "Clostridium botulinum type F light chain protease inhibitors, microsphere substrate cleavage, validation (AID 588459)", "conditions": "multiplex microsphere protease substrate cleavage assay, flow cytometry; at 10 µM; hits give high values"}
{"smiles": "CS(=O)(=O)Nc1ccc([N+](=O)[O-])cc1Oc1ccccc1", "inhibition": "0%"}
{"smiles": "O=C(O)c1cc2cc(Cl)cc(Cl)c2oc1=O", "inhibition": "-2.3%"}
{"smiles": "CC(=O)NCCCC(=O)NC(CCC(=O)OCc1ccccc1)C(=O)OCc1ccccc1", "note": "(stereo unspecified)", "inhibition": "-1%"}
{"smiles": "Cc1ccccc1N1C(N)=NC(N)=NC1(C)C", "inhibition": "-1.5%"}
{"smiles": "O=C(CCc1ccccc1)Nc1ccccc1C(F)(F)F", "inhibition": "0.7%"}
{"smiles": "COc1cc2c(cc1OC)C1(CCCCC1)CN(C)C2", "inhibition": "1.7%"}
{"smiles": "CNCCC(Oc1ccc(C(F)(F)F)cc1)c1ccccc1", "note": "(stereo unspecified)", "inhibition": "-3.3%"}
{"smiles": "C#C[C@]1(O)CC[C@H]2[C@@H]3CCC4=CC(=O)CC[C@@H]4[C@H]3CC[C@@]21CC", "inhibition": "-0.6%"}
{"smiles": "CCN(CC)c1ccc([C@H]2[C@@H]3CCCC[C@]3(O)CCN2CC(=O)NCc2ccco2)cc1", "inhibition": "-1.2%"}
{"smiles": "O=C1[C@@H]2[C@H](Cc3ccc(O)cc3)N[C@]3(C(=O)Nc4ccccc43)[C@@H]2C(=O)N1c1ccc(F)cc1", "inhibition": "1.3%"}
{"smiles": "CC(=O)N(CCC1(c2ccc(C)cc2)CCOC(C(C)C)C1)Cc1ccco1", "note": "(stereo unspecified)", "inhibition": "-5.3%"}
{"smiles": "CN1[C@@H]2CC(OC(=O)[C@H](CO)c3ccccc3)C[C@H]1[C@@H]1O[C@@H]12", "note": "(stereo partly specified)", "inhibition": "-2.9%"}
{"smiles": "CC(=O)OCC(=O)[C@@]12OC(C)(C)O[C@@H]1C[C@H]1[C@@H]3C[C@H](F)C4=CC(=O)C=C[C@]4(C)[C@@]3(F)[C@@H](O)C[C@@]12C", "inhibition": "-3.5%"}
{"smiles": "COc1ccc(C2=NOC(COc3ccc4c(C)cc(=O)oc4c3)C2)c(OC)c1", "note": "(stereo unspecified)", "inhibition": "-0.4%"}
{"smiles": "O=C(CCc1c[nH]c2ccccc12)NCc1ccco1", "inhibition": "2.9%"}
{"smiles": "COc1cc2c(cc1O)CC[C@@H]1[C@@H]2CC[C@]2(C)[C@@H](O)CC[C@@H]12", "inhibition": "-2.1%"}
{"smiles": "C#CCN1C(=O)C(O)(CC(=O)c2ccc(OC)c(OC)c2)c2ccccc21", "note": "(stereo unspecified)", "inhibition": "2.3%"}
{"smiles": "Cc1ccc(-n2ncc3c(Nc4cccc(C(=O)O)c4)ncnc32)cc1", "inhibition": "0.7%"}
{"smiles": "COc1cc(OC)c(C(=O)CCCN2CCCC2)c(OC)c1", "inhibition": "2.9%"}
{"smiles": "O=c1ccc2c(o1)/C(=C/C=C(Cl)Cl)CCC2", "inhibition": "-0.9%"}
{"smiles": "O=C(O)CC(O)C(=O)O", "note": "(stereo unspecified)", "inhibition": "-3.1%"}
{"smiles": "NCCc1cnc[nH]1", "inhibition": "0.7% and 3.1%"}
{"biological_target": "Botulinum neurotoxin type A (Clostridium botulinum) (UniProt P0DPI0)", "sequence (P0DPI0 whole entry, looked up)": "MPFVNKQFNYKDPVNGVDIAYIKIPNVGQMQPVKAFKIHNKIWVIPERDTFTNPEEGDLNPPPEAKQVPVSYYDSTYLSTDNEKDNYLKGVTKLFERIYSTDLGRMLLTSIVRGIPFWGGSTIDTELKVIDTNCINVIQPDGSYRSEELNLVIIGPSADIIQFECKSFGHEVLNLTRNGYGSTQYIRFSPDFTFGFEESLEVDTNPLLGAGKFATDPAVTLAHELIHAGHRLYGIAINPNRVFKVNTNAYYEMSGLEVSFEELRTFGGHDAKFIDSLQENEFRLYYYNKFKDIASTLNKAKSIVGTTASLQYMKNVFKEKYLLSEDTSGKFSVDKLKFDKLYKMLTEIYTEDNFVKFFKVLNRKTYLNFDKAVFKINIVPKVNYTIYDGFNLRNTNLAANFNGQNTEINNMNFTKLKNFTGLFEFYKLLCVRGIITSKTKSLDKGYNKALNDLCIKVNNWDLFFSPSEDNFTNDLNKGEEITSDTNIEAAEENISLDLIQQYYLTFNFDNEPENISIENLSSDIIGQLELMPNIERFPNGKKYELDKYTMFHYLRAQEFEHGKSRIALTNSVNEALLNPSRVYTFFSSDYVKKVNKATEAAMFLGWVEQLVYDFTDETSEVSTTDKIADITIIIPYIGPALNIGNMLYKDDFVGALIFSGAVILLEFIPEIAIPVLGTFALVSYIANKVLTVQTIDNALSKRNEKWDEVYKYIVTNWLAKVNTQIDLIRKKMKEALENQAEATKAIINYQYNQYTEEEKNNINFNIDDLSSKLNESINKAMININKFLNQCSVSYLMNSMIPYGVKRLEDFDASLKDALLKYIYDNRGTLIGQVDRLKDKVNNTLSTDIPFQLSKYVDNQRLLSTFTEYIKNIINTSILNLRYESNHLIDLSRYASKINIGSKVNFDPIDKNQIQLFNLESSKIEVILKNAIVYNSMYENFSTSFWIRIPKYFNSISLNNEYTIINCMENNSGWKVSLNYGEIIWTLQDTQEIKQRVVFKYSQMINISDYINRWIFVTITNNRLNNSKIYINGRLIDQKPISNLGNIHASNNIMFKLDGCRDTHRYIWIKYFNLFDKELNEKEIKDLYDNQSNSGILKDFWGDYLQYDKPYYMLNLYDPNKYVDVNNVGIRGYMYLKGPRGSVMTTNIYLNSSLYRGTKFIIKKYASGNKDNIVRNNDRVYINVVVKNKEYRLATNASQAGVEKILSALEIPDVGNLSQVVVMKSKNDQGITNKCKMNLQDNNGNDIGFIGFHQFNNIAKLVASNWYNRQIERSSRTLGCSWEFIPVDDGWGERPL", "experiment": "BoNT/A light chain protease inhibitors, biochemical, multiplex microsphere flow cytometry, validation set (AID 588460)", "conditions": "at 10 µM, hits give high values"}
{"smiles": "O=C(N1CCCCC1)C1(c2ccccc2)CCOCC1", "inhibition": "1.3%"}
{"smiles": "COc1cccc(C2CC(=O)C3=C(C2)Nc2ccccc2N(C(=O)CCC(=O)O)C3c2ccc(F)cc2)c1", "note": "(stereo unspecified)", "inhibition": "0.4%"}
{"smiles": "Cc1cc(Cl)cc2c1NC(=O)[C@]21[C@@H]2C(=O)N(Cc3ccccc3)C(=O)[C@@H]2[C@@H]2CCCN21", "inhibition": "1.7%"}
{"smiles": "COc1ccccc1NC(=O)N1CCc2[nH]c3ccc(Cl)cc3c2C1", "inhibition": "0.4%"}
{"smiles": "NC(=O)c1cnccn1", "inhibition": "0.7%"}
{"smiles": "CCCCOn1c(C)c(C(C)=O)c2c3no[n+]([O-])c3ccc21", "inhibition": "0.2%"}
{"smiles": "CN/C(=C/[N+](=O)[O-])NCCSCc1ccc(CN(C)C)o1", "inhibition": "0.1%"}
{"smiles": "O=C(NCCc1ccccc1)C1CCN(C2CCN(Cc3ccco3)CC2)CC1", "inhibition": "-0.7%"}
{"smiles": "NC12CC3CC(CC(C3)C1)C2", "inhibition": "-0.6%"}
{"smiles": "CCC1CCc2c(sc(NC(=O)c3cccnc3)c2C(N)=O)C1", "note": "(stereo unspecified)", "inhibition": "-2.3%"}
{"smiles": "COc1cc(C(=O)Nc2ccc(N(C)C)cc2)c([N+](=O)[O-])cc1OC", "inhibition": "-0.2%"}
{"smiles": "Cc1cccc(N2C(=O)C3C(c4ccccc4)OC4(C(=O)c5ccccc5C4=O)C3C2=O)c1", "note": "(stereo unspecified)", "inhibition": "1%"}
{"smiles": "Nc1cccc(C(=O)O)c1", "inhibition": "-0.3%"}
{"smiles": "CC(N=C(NC#N)Nc1ccncc1)C(C)(C)C", "note": "(stereo unspecified)", "inhibition": "2.3%"}
{"smiles": "Cc1ccc2c(c1)c(=O)c1c3n2CCN(C(=O)CCl)C3CC1", "note": "(stereo unspecified)", "inhibition": "-1.3%"}
{"smiles": "NS(=O)(=O)c1cc2c(cc1C(F)(F)F)NCNS2(=O)=O", "inhibition": "-0.4%"}
{"smiles": "CCN(CC)CC#CCOC(=O)C(O)(c1ccccc1)C1CCCCC1", "note": "(stereo unspecified)", "inhibition": "0.6%"}
{"smiles": "CS(=O)(=O)Nc1ccc([N+](=O)[O-])cc1Oc1ccccc1", "inhibition": "-0.9%"}
{"smiles": "O=C(O)c1cc2cc(Cl)cc(Cl)c2oc1=O", "inhibition": "0.4%"}
{"smiles": "CC(=O)NCCCC(=O)NC(CCC(=O)OCc1ccccc1)C(=O)OCc1ccccc1", "note": "(stereo unspecified)", "inhibition": "-1.4%"}
{"smiles": "Cc1ccccc1N1C(N)=NC(N)=NC1(C)C", "inhibition": "-0.8%"}
{"smiles": "O=C(CCc1ccccc1)Nc1ccccc1C(F)(F)F", "inhibition": "-0.1%"}
{"smiles": "COc1cc2c(cc1OC)C1(CCCCC1)CN(C)C2", "inhibition": "-1.2%"}
{"smiles": "CNCCC(Oc1ccc(C(F)(F)F)cc1)c1ccccc1", "note": "(stereo unspecified)", "inhibition": "0.6%"}
{"smiles": "C#C[C@]1(O)CC[C@H]2[C@@H]3CCC4=CC(=O)CC[C@@H]4[C@H]3CC[C@@]21CC", "inhibition": "-1.3%"}
{"smiles": "CCN(CC)c1ccc([C@H]2[C@@H]3CCCC[C@]3(O)CCN2CC(=O)NCc2ccco2)cc1", "inhibition": "0.9%"}
{"smiles": "O=C1[C@@H]2[C@H](Cc3ccc(O)cc3)N[C@]3(C(=O)Nc4ccccc43)[C@@H]2C(=O)N1c1ccc(F)cc1", "inhibition": "1.7%"}
{"smiles": "CC(=O)N(CCC1(c2ccc(C)cc2)CCOC(C(C)C)C1)Cc1ccco1", "note": "(stereo unspecified)", "inhibition": "0%"}
{"smiles": "CN1[C@@H]2CC(OC(=O)[C@H](CO)c3ccccc3)C[C@H]1[C@@H]1O[C@@H]12", "note": "(stereo partly specified)", "inhibition": "-2.7% and -1%"}
{"smiles": "CC(=O)OCC(=O)[C@@]12OC(C)(C)O[C@@H]1C[C@H]1[C@@H]3C[C@H](F)C4=CC(=O)C=C[C@]4(C)[C@@]3(F)[C@@H](O)C[C@@]12C", "inhibition": "-1.4%"}
{"smiles": "COc1ccc(C2=NOC(COc3ccc4c(C)cc(=O)oc4c3)C2)c(OC)c1", "note": "(stereo unspecified)", "inhibition": "1.7%"}
{"smiles": "O=C(CCc1c[nH]c2ccccc12)NCc1ccco1", "inhibition": "0.2%"}
{"smiles": "COc1cc2c(cc1O)CC[C@@H]1[C@@H]2CC[C@]2(C)[C@@H](O)CC[C@@H]12", "inhibition": "-2.2%"}
{"smiles": "C#CCN1C(=O)C(O)(CC(=O)c2ccc(OC)c(OC)c2)c2ccccc21", "note": "(stereo unspecified)", "inhibition": "-1.3%"}
{"smiles": "Cc1ccc(-n2ncc3c(Nc4cccc(C(=O)O)c4)ncnc32)cc1", "inhibition": "-1.1%"}
{"smiles": "COc1cc(OC)c(C(=O)CCCN2CCCC2)c(OC)c1", "inhibition": "-0.9%"}
{"smiles": "O=c1ccc2c(o1)/C(=C/C=C(Cl)Cl)CCC2", "inhibition": "-0.6%"}
{"smiles": "O=C(O)CC(O)C(=O)O", "note": "(stereo unspecified)", "inhibition": "-0.9%"}
{"smiles": "NCCc1cnc[nH]1", "inhibition": "-1.5%"}
